# Source: PubChem
# Rows were chosen to be rich in hits. Some 3% of all compounds tested hit in one or more screens of this group.
# BH1578 lux ind = inducers of Vibrio cholerae quorum light production without autoinducers, primary screen, BH1578 luxS cqsA deficient, single point; V. cholerae BH1578 lux reporter, luminescence, 6 h; activation, % at 18.7 µM; 350,000 tested, 0.16% active; AID 588436, 2011; in the data active means activation mostly above about 9.7%, no sharp cut-off
# Mtb BioA inh = M. tuberculosis BioA enzyme inhibitors, primary screen, biochemical, plate reader, single point, HTS. AID 602481, 2012. 360,000 tested, 0.096% active. purified M. tuberculosis BioA enzyme. 7,8-diaminopelargonic acid synthase BioA (Mycobacterium tuberculosis). inhibition, % at 9.99 µM; in the data active means inhibition above about 40%
# GDH-TPI counter-1 = GDH-TPI coupling enzyme inhibitors, primary screen, artefact control for M. tuberculosis FBA inhibitor project, biochemical, absorbance, full deck. 360,000 tested, 1.2% active. GDH-TPI coupled enzyme counterscreen, NADH absorbance. inhibition, % at 4.8 µM. AID 588335, 2011; in the data active means inhibition above about 30%
# FBA Mtb inh = Mtb FBA enzyme inhibitors, primary screen, biochemical, fluorescence, strain H37Rv; Fructose-bisphosphate aldolase (Mycobacterium tuberculosis (strain ATCC 25618 / H37Rv)), …; purified M. tuberculosis FBA, fluorescence read-out; inhibition, % at 1 µM; 360,000 tested, 2.3% active; AID 588726, 2011
# Target sequence (P9WQA3 whole entry, looked up): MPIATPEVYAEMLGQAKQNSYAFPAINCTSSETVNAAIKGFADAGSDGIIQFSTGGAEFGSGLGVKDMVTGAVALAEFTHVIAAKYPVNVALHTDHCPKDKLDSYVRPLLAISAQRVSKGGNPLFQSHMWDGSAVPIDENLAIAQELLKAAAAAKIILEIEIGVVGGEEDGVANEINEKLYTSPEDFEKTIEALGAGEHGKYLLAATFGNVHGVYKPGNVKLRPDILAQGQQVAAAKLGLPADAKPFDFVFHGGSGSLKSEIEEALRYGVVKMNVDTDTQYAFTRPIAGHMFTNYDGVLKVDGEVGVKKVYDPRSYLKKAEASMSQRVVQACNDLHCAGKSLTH
# Mtb FBA confirm = M. tuberculosis aldolase blockers, biochemical, fluorescence, strain H37Rv, confirmation; shares compounds with FBA Mtb inh; purified M. tuberculosis FBA, fluorescence read-out; inhibition, % at 1 µM; 5,600 tested, 78% active
# GDH-TPI counter-2 = GDH-TPI coupling enzyme inhibitors, artefact control for M. tuberculosis FBA inhibitor project, biochemical, fluorescence, high throughput | shares compounds with FBA Mtb inh | GDH-TPI coupled enzyme counterscreen | inhibition, % at 1 µM | 5,600 tested, 81% active | AID 652141, 2013; in the data active means inhibition above about 10%
# A number is an active result; i = inactive; nt = no result given; + = active, no number. Unless noted, no stated cut-off is given here; in the data, active means inhibition above about 27%; inactive means the rest.
SMILES,BH1578 lux ind,Mtb BioA inh,GDH-TPI counter-1,FBA Mtb inh,Mtb FBA confirm,GDH-TPI counter-2
O=C(C[C@@H]1CC[C@H]2[C@@H](COC[C@H](O)CN2Cc2cc(F)ccc2F)O1)NCc1ccc(Cl)cc1,nt,i,nt,nt,nt,nt
CCOC(=O)Nc1ccc2c3c(cccc13)-c1ccccc1-2,i,i,i,57.2,69.5,61.1
O=C(C[C@H]1C[C@H]2c3cc(NC(=O)CC4CC4)ccc3O[C@H]2[C@H](CO)O1)NCc1ccc(Cl)cc1,nt,i,nt,nt,nt,nt
C[C@@H]1CN([C@@H](C)CO)C(=O)c2cc(C#Cc3cccnc3)cnc2O[C@@H]1CN(C)S(C)(=O)=O,nt,i,nt,nt,nt,nt
COc1cccc(CNc2nc3cc(-c4cccc(Cl)c4)sc3c(=O)n2C)c1,i,i,i,i,nt,nt
CCN(CC)CCOC(=O)c1cccc2c1-c1ccccc1C2O (centres undefined),i,nt,i,29,46,35
C[C@H](CO)N1C[C@H](C)[C@H](CN(C)CC2CCCCC2)OCCCC[C@H](C)Oc2ccc(NC(=O)Nc3ccccc3)cc2C1=O,nt,i,nt,nt,nt,nt
CCOc1ccc(C(=O)N/N=C/c2cc([N+](=O)[O-])cs2)cc1,i,nt,i,i,nt,nt
Cc1cc(NCCO)c2cc(O)ccc2n1,i,i,i,90,105,127
CC(=O)c1c(C)[nH]c(C(=O)Nc2ccc(C)c(C)c2)c1C,i,i,i,i,nt,nt
Cc1cc(NCCO)c2ccccc2n1,i,i,i,i,nt,nt
NC1=NC(=O)/C(=C\c2cccnc2)S1,i,nt,i,i,nt,nt
COc1cc(-c2nc3ccccn3c2NCc2ccccc2)ccc1SC1CCCCC1,i,i,i,44.9,83.8,51.6
O=c1cc(CSc2nc3ccccc3c(=O)[nH]2)c2ccc(O)cc2o1,i,i,i,28,102,75
CCCNC(=O)c1ccc(-c2nc3ccccc3s2)s1,i,nt,32,48,100,66
C[C@@H]1CCCCO[C@@H](CN(C)Cc2ccccc2)[C@@H](C)CN([C@H](C)CO)C(=O)c2cc(NC(=O)CCCN(C)C)ccc2O1,nt,i,nt,nt,nt,nt
O=C(Nc1ccc(-c2nc3ccccc3[nH]2)cc1)c1ccccc1NS(=O)(=O)c1ccc(F)cc1,i,i,31,87,+,+
O=C(Nc1cc(S(=O)(=O)N2CCCCC2)ccc1Cl)c1ccccc1NS(=O)(=O)c1ccc(F)cc1,i,nt,i,33,i,i
COc1ccc(/C=C/C(=O)Nc2ccccc2C(=O)O)cc1,i,i,i,i,nt,nt
COc1ccc(CC2S/C(=N/N=C/c3ccc(O)cc3)NC2=O)cc1 (centres undefined),i,i,i,i,nt,nt
COc1ccc2c(c1OC)C(=O)N(c1ccccn1)C2,i,i,i,45,115,106
CC(C)C#Cc1ccc2c(c1)O[C@H](CN(C)C(=O)c1cnccn1)[C@H](C)CN([C@H](C)CO)S2(=O)=O,nt,i,nt,nt,nt,nt
COc1cccc(NC(=O)Nc2ccc3c(c2)C(=O)N(C)C[C@@H](OC)[C@H](C)CN(CCC(F)(F)F)[C@H](C)CO3)c1,nt,i,nt,nt,nt,nt
OCCNc1nc2ccccc2nc1NCCO,i,i,i,35,+,173
C[C@H](CO)N1C[C@H](C)[C@@H](CN(C)Cc2ccccn2)Oc2cc(C3=CCCC3)ccc2S1(=O)=O,nt,i,nt,nt,nt,nt
SMILES,BH1578 lux ind,Mtb BioA inh,GDH-TPI counter-1,FBA Mtb inh,Mtb FBA confirm,GDH-TPI counter-2
Oc1ccc(/C=N/n2cc(-c3ccccc3)[nH]c2=S)cc1,i,nt,i,42,137,117
COc1ccc(-c2cc3nc4ccccc4n3c(N)c2C#N)cc1,i,nt,i,40.8,+,+
COc1ccc2oc(C(=O)OCC(=O)NC3CCCC3)c(C)c2c1,i,i,i,38,132,113
Cc1n[nH]c(C)c1S(=O)(=O)N1CCCC(C(=O)NCc2ccccc2Cl)C1 (centres undefined),i,i,i,i,nt,nt
COCCCNC(=O)/C(C#N)=C/c1c(N2CCN(c3cccc(Cl)c3)CC2)nc2c(C)cccn2c1=O,i,i,i,54.4,146.5,120.3
Cc1ccc(Cn2ccc(=O)c(Cc3c(Cl)cccc3Cl)c2C)cc1,i,i,i,i,nt,nt
CCN1C(=O)[C@H]2[C@@H](c3ccc(-c4ccc(OC)cc4)c(OC)c3)N[C@@](C)(C(=O)OC)[C@H]2C1=O,i,i,i,35,39,43
CCCCNC(=O)CCC(=O)Nc1ccc2nc(N3CCOCC3)cc(C)c2c1,i,i,i,62,i,i
Cc1cccc2c(=O)n3c(cc12)-c1[nH]c2ccccc2c1CC3,i,nt,i,82.7,168.1,109.6
COC(=O)C1=CN(C)C=C(C(=O)OC)C1c1ccsc1,16.7,i,i,69.8,115.5,117.8
O=S(=O)(N[C@H]1CC[C@@H](CCn2cc(C3(O)CCCC3)nn2)O[C@H]1CO)c1ccc(Cl)cc1,nt,i,nt,nt,nt,nt
Cc1noc(C)c1NC(=O)N(C)C[C@H]1OCCCC[C@@H](C)Oc2ccc(NC(=O)Cc3ccccc3)cc2C(=O)N([C@H](C)CO)C[C@H]1C,nt,i,nt,nt,nt,nt
COc1cc2c(cc1OC)CN(Cc1cccs1)CC2,i,i,i,29,98,87
CCc1cc2c(=O)c(-c3ccc4c(c3)OCCO4)coc2c(CN2CCCCC2C)c1O (centres undefined),i,i,i,45.1,70.4,70.5
CCc1cc(=O)n2[nH]c(-c3ccccc3)c(-c3ccccc3)c2n1,i,i,i,34,150,111
O=C1c2oc3ccc(Cl)cc3c(=O)c2C(c2ccco2)N1CCN1CCOCC1 (centres undefined),i,i,i,i,nt,nt
COc1c2c(cc3oc(=O)ccc13)OC(C)(C)C=C2,i,i,i,i,nt,nt
COC(=O)c1cc2c(=O)c3ccccc3oc2nc1/C=C/N(C)C,i,i,i,32.0,97.7,64.3
CN(C)Cc1cn(CC[C@H]2CC[C@H](NS(=O)(=O)c3ccccc3)[C@H](CO)O2)nn1,nt,i,nt,nt,nt,nt
Cc1cc(OCC(=O)NC(Cc2c[nH]c3ccc(O)cc23)C(=O)O)c2c(C)c(C)c(=O)oc2c1 (centres undefined),i,i,i,32.6,+,+
O=C(C[C@@H]1C[C@@H]2c3cc(NS(=O)(=O)c4ccc(F)cc4)ccc3O[C@@H]2[C@H](CO)O1)NCc1cccc(F)c1,nt,i,nt,nt,nt,nt
CCC(=O)N(C)C[C@H]1Oc2ncc(-c3ccccc3C)cc2C(=O)N([C@@H](C)CO)C[C@H]1C,nt,i,nt,nt,nt,nt
CSCC[C@H](NC(=O)c1cc2c([nH]c3ccccc32)c(-c2ccccc2)n1)C(=O)O,i,nt,i,47,i,15
COc1ccc(Nc2ncnc3ccccc23)cc1,i,i,i,i,nt,nt
O=C(C[C@H]1C[C@H]2c3cc(NC(=O)Nc4ccc(C(F)(F)F)cc4)ccc3O[C@H]2[C@@H](CO)O1)NCc1ccccn1,nt,i,nt,nt,nt,nt
